# Experimental data taken from PubChem BioAssay (NCI).
# This is part of a sample that, as a whole, favours compounds with a hit. Of some 79,000 tested, about 15% had one in any assay. Values without a mark were called inactive. Active and inactive are the calls of the source. Rule as the data show it: active = growth inhibition above about 70%; inactive = the rest.
# Tests used:
# [1] = NCI Yeast Anticancer Drug Screen. Data for the rad52 strain (AID 147);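 also: 0% = growth of vehicle-treated control cultures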; details: S. cerevisiae rad52 mutant growth inhibition, hits give high values
# Method in brief: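 Genetically altered yeast (DNA damage repair defect) treated with compound; inhibition calculated relative to vehicle.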
# [2] = NCI Yeast Anticancer Drug Screen. Data for the wt1 strain (AID 149);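 also: 0% = growth of vehicle-treated wt1 cultures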; details: S. cerevisiae wt1 strain (SPY 50644) growth inhibition, hits give high values
# Method in brief: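 Measured: growth of wt1 yeast under compound versus vehicle treatment, reported as inhibition.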
# [3] = NCI Yeast Anticancer Drug Screen. Data for the rad50EPP+ strain (AID 151);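 also: 0% = growth of vehicle-treated control cultures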; details: S. cerevisiae rad50 mutant strain, hits give high values
# Method in brief: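 Strain rad50EPP+; compound exposure; % growth inhibition vs vehicle.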
# [4] = NCI Yeast Anticancer Drug Screen. Data for the rad50 strain (AID 155);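 also: 0% = growth of vehicle-only cultures of the same strain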; details: S. cerevisiae rad50 strain growth inhibition, hits give high values
# Method in brief: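 Growth of the mutant yeast was measured after compound exposure and referenced to vehicle-treated cultures.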
# [5] = NCI Yeast Anticancer Drug Screen. Data for the mec2-1 strain (AID 157); details: S. cerevisiae mec2-1 strain, hits give high values
# Method in brief: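 Cells of the genetically defined mec2-1 yeast strain are incubated with test compound. Inhibition of growth is calculated against vehicle-treated controls.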
# [6] = NCI Yeast Anticancer Drug Screen. Data for the rad14 strain (AID 159);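 also: 0% = growth of vehicle-treated control cultures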; details: S. cerevisiae rad14 strain growth inhibition, hits give high values
# Method in brief: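 Here, inhibition of yeast growth was measured after compound exposure, using a strain with a genetic defect in DNA damage repair and vehicle-treated cultures as the reference.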
# [7] = NCI Yeast Anticancer Drug Screen. Data for the CLN2oe strain (AID 163);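 also: 0% = growth of vehicle-only control cultures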; details: S. cerevisiae CLN2oe strain, hits give high values
# Method in brief: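 Strain altered in cell-cycle control, incubated with compound; growth compared to solvent-treated controls.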
# [8] = NCI Yeast Anticancer Drug Screen. Data for the cln2 rad14 strain (AID 165);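 also: 0% = growth equal to vehicle treated cultures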; details: S. cerevisiae cln2 rad14 strain, hits give high values
# Method in brief: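 The screen exposed genetically defined yeast (cln2 rad14) to test compounds and scored growth inhibition relative to vehicle-treated controls.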
# [9] = NCI Yeast Anticancer Drug Screen. Data for the bub3 strain (AID 167); details: S. cerevisiae bub3 mutant strain, hits give high values
# Method in brief: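 Whole-cell yeast assay. The mutant strain was incubated with compounds, and growth inhibition was determined by comparison with vehicle-treated cells.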
# [10] = NCI Yeast Anticancer Drug Screen. Data for the wt2 strain (AID 169);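 also: 0% = growth of vehicle-treated yeast cultures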; details: S. cerevisiae wt2 strain growth inhibition, hits give high values
# Method in brief: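 Steps: yeast strain treated with compound; growth recorded; inhibition calculated relative to cultures given vehicle alone.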
# [11] = NCI Yeast Anticancer Drug Screen. Data for the mlh1 strain (AID 171);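 also: 0% = growth of vehicle-treated control cultures of the same strain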; details: S. cerevisiae mlh1 strain growth inhibition, hits give high values
# Method in brief: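 Yeast screen: mutant strain plus compound, growth scored against vehicle control wells.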
# [12] = NCI Yeast Anticancer Drug Screen. Data for the sgs1 strain (AID 173);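 also: 0% = growth of vehicle-only control cultures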; details: S. cerevisiae sgs1 mutant, hits give high values
# Method in brief: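 Inhibition of yeast growth served as the measure. The mutant strain was treated with each compound, and growth was normalised to cultures receiving vehicle alone.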
# [13] = NCI Yeast Anticancer Drug Screen. Data for the mlh1 rad18 strain (AID 175); details: S. cerevisiae mlh1 rad18 strain growth inhibition, hits give high values
# Method in brief: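 Compound-treated yeast growth, normalised to vehicle controls. Strain bears defined DNA repair mutations.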
# [14] = NCI Yeast Anticancer Drug Screen. Data for the rad18 strain (AID 177); details: S. cerevisiae rad18 mutant growth inhibition, hits give high values
# Method in brief: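 Inhibition values reflect reduced yeast growth compared with vehicle-treated controls, using a strain engineered with a DNA damage repair defect.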
# [15] = NCI Yeast Anticancer Drug Screen. Data for the sgs1 mgt1 strain (AID 161);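 also: 0% = growth of cultures given vehicle only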; details: S. cerevisiae sgs1 mgt1 strain, hits give high values
# Method in brief: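 Genetically altered yeast, compound exposure, growth inhibition relative to vehicle.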
# [16] = at 5.0 µM (retest, dose inferred, filed as 0.5)
# [17] = at 50.0 µM (retest, dose inferred, filed as 5.0)
structure (smiles),measurement,setting,value
Clc1c(Cl)c(Cl)c2c(nnn2C2CCCO2)c1Cl (stereo not drawn),growth inhibition,[1]; at 1.2 µM,10%
same,growth inhibition,[1]; at 3.7 µM,19%
same,growth inhibition,[1]; at 11.0 µM,24%
same,growth inhibition,[1]; at 33.0 µM,33%
same,growth inhibition,[1]; at 100.0 µM,58%
same,growth inhibition,[2]; at 1.2 µM,0%
same,growth inhibition,[2]; at 3.7 µM,-1%
same,growth inhibition,[2]; at 11.0 µM,-5%
same,growth inhibition,[2]; at 33.0 µM,11%
same,growth inhibition,[2]; at 100.0 µM,46%
same,growth inhibition,[3]; at 1.2 µM,-32%
same,growth inhibition,[3]; at 3.7 µM,-10%
same,growth inhibition,[3]; at 11.0 µM,-9%
same,growth inhibition,[3]; at 33.0 µM,-4%
same,growth inhibition,[3]; at 100.0 µM,35%
same,growth inhibition,[4]; at 1.2 µM,5%
same,growth inhibition,[4]; at 3.7 µM,-1%
same,growth inhibition,[4]; [16],4%
same,growth inhibition,[4]; at 11.0 µM,6%
same,growth inhibition,[4]; at 33.0 µM,14%
same,growth inhibition,[4]; [17],38%
same,growth inhibition,[4]; at 50.0 µM,78.3% (active)
same,growth inhibition,[4]; at 100.0 µM,48%
same,growth inhibition,[5]; at 1.2 µM,2%
same,growth inhibition,[5]; at 3.7 µM,-1%
same,growth inhibition,[5]; [16],12%
same,growth inhibition,[5]; at 11.0 µM,10%
same,growth inhibition,[5]; at 33.0 µM,8%
same,growth inhibition,[5]; [17],48%
same,growth inhibition,[5]; at 50.0 µM,85.2% (active)
same,growth inhibition,[5]; at 100.0 µM,76% (active)
same,growth inhibition,[6]; at 1.2 µM,-11%
same,growth inhibition,[6]; at 3.7 µM,-8%
same,growth inhibition,[6]; at 11.0 µM,-1%
same,growth inhibition,[6]; at 33.0 µM,12%
same,growth inhibition,[6]; at 100.0 µM,75% (active)
same,growth inhibition,[7]; at 1.2 µM,-11%
same,growth inhibition,[7]; at 3.7 µM,1%
same,growth inhibition,[7]; at 11.0 µM,0%
same,growth inhibition,[7]; at 33.0 µM,9%
same,growth inhibition,[7]; at 100.0 µM,33%
same,growth inhibition,[8]; [16],8%
same,growth inhibition,[8]; [17],62%
same,growth inhibition,[8]; at 50.0 µM,74.8% (active)
same,growth inhibition,[9]; at 1.2 µM,-7%
same,growth inhibition,[9]; at 3.7 µM,-8%
same,growth inhibition,[9]; [16],18%
same,growth inhibition,[9]; at 11.0 µM,-22%
same,growth inhibition,[9]; at 33.0 µM,11%
same,growth inhibition,[9]; [17],60%
same,growth inhibition,[9]; at 50.0 µM,83.2% (active)
same,growth inhibition,[9]; at 100.0 µM,50%
same,growth inhibition,[10]; at 1.2 µM,-14%
same,growth inhibition,[10]; at 3.7 µM,-2%
same,growth inhibition,[10]; at 11.0 µM,6%
same,growth inhibition,[10]; at 33.0 µM,60%
same,growth inhibition,[10]; at 100.0 µM,97% (active)
same,growth inhibition,[11]; at 1.2 µM,-5%
same,growth inhibition,[11]; at 3.7 µM,-2%
same,growth inhibition,[11]; at 11.0 µM,4%
same,growth inhibition,[11]; at 33.0 µM,30%
same,growth inhibition,[11]; at 100.0 µM,85% (active)
same,growth inhibition,[12]; at 1.2 µM,-30%
same,growth inhibition,[12]; at 3.7 µM,-13%
same,growth inhibition,[12]; at 11.0 µM,-1%
same,growth inhibition,[12]; at 33.0 µM,12%
same,growth inhibition,[12]; at 100.0 µM,83% (active)
same,growth inhibition,[13]; [16],7%
same,growth inhibition,[13]; [17],45%
same,growth inhibition,[13]; at 50.0 µM,83.8% (active)
same,growth inhibition,[14]; at 1.2 µM,-15%
same,growth inhibition,[14]; at 3.7 µM,-4%
same,growth inhibition,[14]; at 11.0 µM,2%
same,growth inhibition,[14]; at 33.0 µM,14%
same,growth inhibition,[14]; at 100.0 µM,54%
Oc1ccccc1N=Cc1ccc(Cl)cc1,growth inhibition,[1]; at 1.2 µM,5%
same,growth inhibition,[1]; at 3.7 µM,10%
same,growth inhibition,[1]; at 11.0 µM,20%
same,growth inhibition,[1]; at 33.0 µM,29%
same,growth inhibition,[1]; at 100.0 µM,39%
same,growth inhibition,[2]; at 1.2 µM,14%
same,growth inhibition,[2]; at 3.7 µM,12%
same,growth inhibition,[2]; at 11.0 µM,10%
same,growth inhibition,[2]; at 33.0 µM,15%
same,growth inhibition,[2]; at 100.0 µM,17%
same,growth inhibition,[3]; at 1.2 µM,6%
same,growth inhibition,[3]; at 3.7 µM,21%
same,growth inhibition,[3]; at 11.0 µM,35%
same,growth inhibition,[3]; at 33.0 µM,52%
same,growth inhibition,[3]; at 100.0 µM,59%
same,growth inhibition,[4]; at 1.2 µM,9%
same,growth inhibition,[4]; at 3.7 µM,54%
same,growth inhibition,[4]; [16],16%
same,growth inhibition,[4]; at 11.0 µM,42%
same,growth inhibition,[4]; at 33.0 µM,59%
same,growth inhibition,[4]; [17],26%
same,growth inhibition,[4]; at 50.0 µM,32%
same,growth inhibition,[4]; at 100.0 µM,82% (active)
same,growth inhibition,[5]; at 1.2 µM,17%
same,growth inhibition,[5]; at 3.7 µM,16%
same,growth inhibition,[5]; [16],-23%
same,growth inhibition,[5]; at 11.0 µM,18%
same,growth inhibition,[5]; at 33.0 µM,22%
same,growth inhibition,[5]; [17],24%
same,growth inhibition,[5]; at 50.0 µM,29.1%
same,growth inhibition,[5]; at 100.0 µM,40%
same,growth inhibition,[15]; [16],20%
same,growth inhibition,[15]; [17],24%
same,growth inhibition,[15]; at 50.0 µM,25.6%
same,growth inhibition,[7]; at 1.2 µM,-4%
same,growth inhibition,[7]; at 3.7 µM,-2%
same,growth inhibition,[7]; at 11.0 µM,-1%
same,growth inhibition,[7]; at 33.0 µM,1%
same,growth inhibition,[7]; at 100.0 µM,9%
same,growth inhibition,[8]; [16],2%
same,growth inhibition,[8]; [17],14%
same,growth inhibition,[8]; at 50.0 µM,-9.8%
same,growth inhibition,[9]; at 1.2 µM,33%
same,growth inhibition,[9]; at 3.7 µM,55%
same,growth inhibition,[9]; [16],56%
same,growth inhibition,[9]; at 11.0 µM,70% (active)
same,growth inhibition,[9]; at 33.0 µM,78% (active)
same,growth inhibition,[9]; [17],73% (active)
same,growth inhibition,[9]; at 50.0 µM,71.5% (active)
same,growth inhibition,[9]; at 100.0 µM,81% (active)
same,growth inhibition,[10]; at 1.2 µM,14%
same,growth inhibition,[10]; at 3.7 µM,16%
same,growth inhibition,[10]; at 11.0 µM,4%
same,growth inhibition,[10]; at 33.0 µM,8%
same,growth inhibition,[10]; at 100.0 µM,13%
same,growth inhibition,[11]; at 1.2 µM,12%
same,growth inhibition,[11]; at 3.7 µM,10%
same,growth inhibition,[11]; at 11.0 µM,11%
same,growth inhibition,[11]; at 33.0 µM,18%
same,growth inhibition,[11]; at 100.0 µM,27%
same,growth inhibition,[12]; at 1.2 µM,17%
same,growth inhibition,[12]; at 3.7 µM,13%
same,growth inhibition,[12]; at 11.0 µM,19%
same,growth inhibition,[12]; at 33.0 µM,23%
same,growth inhibition,[12]; at 100.0 µM,29%
same,growth inhibition,[13]; [16],41%
same,growth inhibition,[13]; [17],53%
same,growth inhibition,[13]; at 50.0 µM,60.5%
same,growth inhibition,[14]; at 1.2 µM,17%
same,growth inhibition,[14]; at 3.7 µM,30%
same,growth inhibition,[14]; at 11.0 µM,43%
same,growth inhibition,[14]; at 33.0 µM,64%
same,growth inhibition,[14]; at 100.0 µM,87% (active)
